# “And” between values parts separate entries of the source, which are not always exact repeats. Equal values may be shown once. Results filed as inconclusive are left out. A call without a number means that no potency is given here. The source made the active and inactive calls. Unless noted, calls come from the whole dose curve; as a rule, active = well fitted curve in the direction sought with a large enough effect; inconclusive = small, poorly fitted or top-dose-only effect, or another doubt; inactive = no such curve, though single readings can be large; an effect the other way counts as inactive or inconclusive.
# How the values were obtained:
# [1] = Cell Viability - LYMP2-006 (AID 978); note: nearly all actives have a fitted effect of over 60% in size
# Summary of the method: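 Human lymphoblastoid cells, 2500 per well, were preincubated 5 hr at 37 C, then exposed to compounds for 24 hr at 37 C in complete medium. Viability was read as intracellular ATP by CellTiter-Glo luminescence; AC50 from Hill-equation fits of qHTS concentration-response data.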
# [2] = Cell Viability - LYMP2-007 (AID 979);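 note: cells exposed to compound for 24 h before reading; nearly all actives have a fitted effect of over 60% in size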
# Summary of the method: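 Luminescent ATP signal (CellTiter-Glo) serves as the viability read-out after 24 hr compound treatment of lymphoblastoid cells in complete medium at 37 C. Concentration-response data were fitted to the Hill equation to give AC50 values.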
# [3] = Cell Viability - LYMP2-008 (AID 980); note: nearly all actives have a fitted effect of over 60% in size
# Summary of the method: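 qHTS, human lymphoblastoid line, 2500 cells/well; 5 hr preincubation, 24 hr compound, 37 C. CellTiter-Glo ATP luminescence. AC50 via Hill equation. Tetraoctylammonium bromide positive control.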
# [4] = Cell Viability - LYMP2-010 (AID 981); note: nearly all actives have a fitted effect of over 55% in size
# Summary of the method: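 Luminescent ATP signal (CellTiter-Glo) served as the viability read-out. Cells of the human lymphoblastoid line were treated with compound over a concentration range for 24 hours at 37 C, and AC50 values came from Hill-equation modeling.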
# [5] = Cell Viability - LYMP2-012 (AID 982);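 note: cellular ATP by luciferase luminescence where a drop means cytotoxicity; cells exposed to compound for one day before reading; nearly all actives have a fitted effect of over 55% in size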
# [6] = Cell Viability - LYMP2-014 (AID 983); note: nearly all actives have a fitted effect of over 50% in size
# Summary of the method: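 Luminescent ATP signal (CellTiter-Glo, 30 min at room temperature) serves as the viability read-out after 24 hr compound exposure at 37 C. Cells were seeded at 2500 per well and settled 5 hr beforehand.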
# [7] = Cell Viability - LYMP2-016 (AID 984); note: nearly all actives have a fitted effect of over 55% in size
# Summary of the method: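 Human lymphoblastoid cells (LYMP2-016), 2500/well in complete medium, preincubated 5 hr at 37 C, then compound-treated 24 hr at 37 C. Intracellular ATP read by CellTiter-Glo luminescence after 30 min at room temperature; AC50 from Hill-equation concentration-response fits.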
# [8] = Cell Viability - LYMP2-018 (AID 985); note: nearly all actives have a fitted effect of over 50% in size; note: potency is the fitted concentration of half-maximal effect
# Summary of the method: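 Luminescent ATP signal (CellTiter-Glo, read after 30 min at room temperature) reports viable cells after 24 hr compound treatment at 37 C. Concentration-response data were fitted to the standard Hill equation for AC50.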
# [9] = Cell Viability - LYMP2-020 (AID 986); note: nearly all actives have a fitted effect of over 55% in size; note: potency is the fitted concentration of half-maximal effect
# Summary of the method: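 Luminescent ATP signal (CellTiter-Glo, 30 min at room temperature) is the read-out after 24 h compound treatment of lymphoblastoid cells at 37 C. AC50 values come from Hill-equation fits across concentrations.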
# [10] = Cell Viability - LYMP2-022 (AID 987); note: nearly all actives have a fitted effect of over 55% in size
# Summary of the method: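 qHTS: human lymphoblastoid cells 2500/well; 5 hr 37 C; cpd added; 24 hr 37 C; CellTiter-Glo, 30 min RT; luminescence. AC50 via Hill fit; tetraoctylammonium bromide positive ctrl.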
# [11] = Cell Viability - LYMP2-024 (AID 988); note: nearly all actives have a fitted effect of over 60% in size; note: potency is the fitted concentration of half-maximal effect
# Summary of the method: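 Steps: seed 2500 cells/well, 5 hr 37 C; add compound, 24 hr 37 C; add CellTiter-Glo, 30 min room temperature; read luminescence. AC50 derived by Hill modelling of concentration-dependent ATP loss.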
# [12] = Cell Viability - LYMP2-026 (AID 989); note: nearly all actives have a fitted effect of over 50% in size
# Summary of the method: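 Luminescent ATP signal (CellTiter-Glo, 30 min room temperature) measures viable lymphoblastoid cells after 24 hr compound treatment at 37 C. Decreased ATP reflects acute toxicity; AC50 values come from Hill-equation modeling.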
# [13] = Cell Viability - LYMP1-002 - Assay at 24 hr (AID 993)
# Summary of the method: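 Cells plated 2500/well, 5 hr 37 C; compounds added, 24 hr 37 C; CellTiter-Glo added, 30 min RT; luminescence read. Tetraoctylammonium bromide positive control. Hill-equation AC50.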
# [14] = Cell Viability - LYMP1-002 - Assay at 40 hr (AID 994); note: nearly all actives have a fitted effect of over 60% in size; note: potency is the fitted concentration of half-maximal effect
# Summary of the method: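 Luminescent ATP signal served as the viability readout, with decreases taken as toxicity. Cells were treated with compounds across a concentration range for 40 hours at 37 C, and AC50 values came from standard Hill modeling.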
# [15] = qHTS Assay for Lipid Storage Modulators (AID 1519; calls by dose curve); conditions: Drosophila S3 cells, BODIPY lipid droplet/cell ratio, laser cytometry, cells loaded with oleic acid
# Summary of the method: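 Cells seeded at 5,000 per well were treated with compounds over a concentration series and loaded with oleic acid (400 uM, as added). Lipid droplet fluorescence (488 nm excitation, 500-530 nm channel) was read by laser-scanning cytometry and normalized to 20 uM Triacsin C.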
# [16] = target: Alpha-galactosidase A (Homo sapiens) (UniProt P06280); experiment: Counterscreen for Glucocerebrosidase Inhibitors: qHTS Assay for Human alpha-Galactosidase at pH 4.5 (AID 992)
# Summary of the method: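 Quantitative HTS: compounds tested from 0.7 nM up to 77 uM against 2 nM enzyme with 80 uM 4-MU alpha-D-galactopyranoside. The 20 min room-temperature reaction is stopped with 1M NaOH/1M glycine, pH 10.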
# [17] = target: alpha-glucosidase (Oryza sativa, rice) (UniProt Q653V4); experiment: Counterscreen for Glucocerebrosidase Inhibitors: qHTS Assay for Rice alpha-Glucosidase at pH 5.0 (AID 997)
# Summary of the method: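 Rice alpha-glucosidase (4 nM final) with 400 uM 4-methylumbelliferyl-alpha-D-glucopyranoside in citrate buffer pH 5.0, 20 min at room temperature, stopped at pH 10; fluorescence 365/440 nm, compounds 0.7 nM–77 uM, AC50 from Hill fits.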
# [18] = target: DNA repair nuclease/redox regulator APEX1 (Homo sapiens) (UniProt P27695); experiment: qHTS Validation Assay for Inhibitors of the Human Apurinic/apyrimidinic Endonuclease 1 (APE1) (AID 1705;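 note: TAMRA fluorescence gain over two minutes as APE1 cuts a quenched THF abasic duplex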)
# Summary of the method: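 Human APE1 was preincubated with compound for 15 min at room temperature, then 50 nM (final) THF-abasic double-stranded DNA substrate bearing 5'-TAMRA and 3'-BHQ-2 was added. Incision-driven fluorescence rise (ex 525/em 598 nm) was read kinetically.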
# [19] = Counterscreen for APE1 Inhibitors: Fluorescent Dye Displacement Validation Assay (AID 1707)
# Summary of the method: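 Compounds are scored by their ability to displace Thiazole Orange (250 nM) from a 50 nM TAMRA-tagged duplex bearing a tetrahydrofuran abasic site. Buffer is 50 mM Tris-HCl pH7.5, 50mM NaCl, 2 mM MgCl2, 0.01% Tween-20.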
# [20] = measured here: cell count channel max response
# [21] = measured here: lipid channel max response
# Chain of Alpha-galactosidase A (Homo sapiens) (P06280 whole entry, looked up): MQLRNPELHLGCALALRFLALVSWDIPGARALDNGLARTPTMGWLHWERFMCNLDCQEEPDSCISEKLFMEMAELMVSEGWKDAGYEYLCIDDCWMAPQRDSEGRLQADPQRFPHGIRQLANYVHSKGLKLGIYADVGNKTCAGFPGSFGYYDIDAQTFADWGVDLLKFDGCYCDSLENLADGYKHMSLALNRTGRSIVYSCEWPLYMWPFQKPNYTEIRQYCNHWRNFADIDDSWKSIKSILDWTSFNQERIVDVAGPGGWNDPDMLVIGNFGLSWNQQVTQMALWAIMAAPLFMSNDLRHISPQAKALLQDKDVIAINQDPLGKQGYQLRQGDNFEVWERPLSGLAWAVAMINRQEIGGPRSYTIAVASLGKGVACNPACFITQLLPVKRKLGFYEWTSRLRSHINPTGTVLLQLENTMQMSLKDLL
# Chain of DNA repair nuclease/redox regulator APEX1 (Homo sapiens) (P27695 whole entry, looked up): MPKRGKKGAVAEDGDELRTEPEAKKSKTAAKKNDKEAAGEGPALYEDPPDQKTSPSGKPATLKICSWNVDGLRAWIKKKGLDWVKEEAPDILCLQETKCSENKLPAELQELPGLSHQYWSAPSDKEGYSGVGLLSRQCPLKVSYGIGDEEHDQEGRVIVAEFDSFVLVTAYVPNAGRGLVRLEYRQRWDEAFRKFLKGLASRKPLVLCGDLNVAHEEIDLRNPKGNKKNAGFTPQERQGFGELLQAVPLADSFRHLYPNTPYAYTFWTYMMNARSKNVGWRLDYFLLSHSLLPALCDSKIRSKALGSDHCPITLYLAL
compound,measurement,setting,value
CCOc1ccc(NC(C)=O)cc1,outcome,[1],inactive
same,outcome,[2],inactive
same,outcome,[3],inactive
same,outcome,[4],inactive
same,outcome,[5],inactive
same,outcome,[6],inactive
same,outcome,[7],inactive
same,Potency,[8],inactive
same,Potency,[9],inactive
same,outcome,[10],inactive
same,Potency,[11],inactive
same,outcome,[12],inactive
same,outcome,[13],inactive
same,Potency,[14],inactive
same,"activity change, negative = inhibition",[15]; at 25.7 µM (top of the series),-1.03% (inactive)
same,max response,[15]; [20],1.01%
same,max response,[15]; [21],-4.32%
Oc1c(Cl)cc(Cl)c(Cl)c1Cc1c(O)c(Cl)cc(Cl)c1Cl,Potency,[8],25.1 µM (active)
same,Potency,[9],15.8 µM (active)
same,Potency,[11],39.8 µM (active)
same,Potency,[14],31.6 µM (active)
same,"activity change, negative = inhibition",[15]; at 57.5 µM (top of the series),7.05% (inactive)
same,max response,[15]; [20],18%
same,max response,[15]; [21],27%
CNCCc1ccccn1,"activity change, negative = inhibition",[15]; at 25.7 µM (top of the series),-0.261% (inactive)
same,"activity change, negative = inhibition",[15]; at 57.5 µM (top of the series),1.62% (inactive)
same,max response,[15]; [20],0.592% and 17.8%
same,max response,[15]; [21],1.76% and 22.8%
CC(C)(C)NC[C@H](O)COc1nsnc1N1CCOCC1,outcome,[16],inactive
same,outcome,[17],inactive
same,"activity change, negative = inhibition",[15]; at 25.7 µM (top of the series),-2.08% (inactive)
same,"activity change, negative = inhibition",[15]; at 57.5 µM (top of the series),1.69% (inactive)
same,max response,[15]; [20],10% and 1.77%
same,max response,[15]; [21],6.06% and 5.65%
COc1cc(N)c(Cl)cc1C(=O)NC1CCN(Cc2ccccc2)CC1,"activity change, negative = inhibition",[15]; at 25.7 µM (top of the series),0.953% (inactive)
same,"activity change, negative = inhibition",[15]; at 57.5 µM (top of the series),9.3% (inactive)
same,max response,[15]; [20],-2.73% and -2.52%
same,max response,[15]; [21],-0.303% and 10.6%
NC(N)=NCc1cccc(I)c1,outcome,[16],inactive
same,outcome,[17],inactive
same,"activity change, negative = inhibition",[15]; at 57.5 µM (top of the series),3.74% (inactive)
same,max response,[15]; [20],-19.1%
same,max response,[15]; [21],-12.1%
same,Potency,[18],inactive
same,outcome,[19],inactive
CCN(CC)CCNc1ccc(CO)c2sc3ccccc3c(=O)c12,"activity change, negative = inhibition",[15]; at 25.7 µM (top of the series),-5.73% (inactive)
same,"activity change, negative = inhibition",[15]; at 57.5 µM (top of the series),-11.5% (inactive)
same,max response,[15]; [20],-10.2% and 2.62%
same,max response,[15]; [21],-16.8% and -5.8%
O=C1C(O)=C(O)C(=O)C(O)=C1O,"activity change, negative = inhibition",[15]; at 25.7 µM (top of the series),-0.531% (inactive)
same,"activity change, negative = inhibition",[15]; at 57.5 µM (top of the series),9.14% (inactive)
same,max response,[15]; [20],-3.62% and 13.5%
same,max response,[15]; [21],-3.42% and 27.1%
NCCNc1cccc2ccccc12,outcome,[1],inactive
same,outcome,[2],inactive
same,outcome,[3],inactive
same,outcome,[4],inactive
same,outcome,[5],inactive
same,outcome,[6],inactive
same,outcome,[7],inactive
same,Potency,[8],inactive
same,Potency,[11],inactive
same,outcome,[12],inactive
same,outcome,[13],inactive
same,Potency,[14],inactive
O=C(CCCN1CC=C(n2c(=O)[nH]c3ccccc32)CC1)c1ccc(F)cc1,"activity change, negative = inhibition",[15]; at 25.7 µM (top of the series),1.32% (inactive)
same,"activity change, negative = inhibition",[15]; at 57.5 µM (top of the series),14.6% (inactive)
same,max response,[15]; [20],-13.4% and 7.49%
same,max response,[15]; [21],-9.23% and 27.6%
CCN(CC)CCNC(=O)c1cc(Br)c(N)cc1OC,"activity change, negative = inhibition",[15]; at 25.7 µM (top of the series),-3.04% (inactive)
same,"activity change, negative = inhibition",[15]; at 57.5 µM (top of the series),5.14% (inactive)
same,max response,[15]; [20],-6.94% and 12.8%
same,max response,[15]; [21],-8.36% and 21.9%
CCCCC(CC)CN1CN(CC(CC)CCCC)CC(C)(N)C1 (stereo unspecified),"activity change, negative = inhibition",[15]; at 57.5 µM (top of the series),3.27% (inactive)
same,max response,[15]; [20],28.9%
same,max response,[15]; [21],41.5%
COc1ccc(C(Cl)=C(c2ccc(OC)cc2)c2ccc(OC)cc2)cc1,outcome,[1],inactive
same,outcome,[2],inactive
same,outcome,[3],inactive
same,outcome,[4],inactive
same,outcome,[5],inactive
same,outcome,[6],inactive
same,outcome,[7],inactive
same,Potency,[8],inactive
same,Potency,[9],inactive
same,outcome,[10],inactive
same,Potency,[11],inactive
same,outcome,[13],inactive
same,Potency,[14],inactive
same,"activity change, negative = inhibition",[15]; at 25.7 µM (top of the series),1.46% (inactive)
same,max response,[15]; [20],-13.4%
same,max response,[15]; [21],-12.3%
OC[C@H]1O[C@@H]2O[C@H]3[C@H](O)[C@@H](O)[C@@H](O[C@H]4[C@H](O)[C@@H](O)[C@@H](O[C@H]5[C@H](O)[C@@H](O)[C@@H](O[C@H]6[C@H](O)[C@@H](O)[C@@H](O[C@H]7[C@H](O)[C@@H](O)[C@@H](O[C@H]8[C@H](O)[C@@H](O)[C@@H](O[C@H]1[C@H](O)[C@H]2O)O[C@@H]8CO)O[C@@H]7CO)O[C@@H]6CO)O[C@@H]5CO)O[C@@H]4CO)O[C@@H]3CO,outcome,[1],inactive
same,outcome,[2],inactive
same,outcome,[3],inactive
same,outcome,[4],inactive
same,outcome,[5],inactive
same,outcome,[6],inactive
same,outcome,[7],inactive
same,Potency,[8],inactive
same,Potency,[9],inactive
same,outcome,[10],inactive
same,Potency,[11],inactive
same,outcome,[12],inactive
same,outcome,[13],inactive
same,Potency,[14],inactive

# From PubChem BioAssay (NCATS)
